Measured values: PubChem BioAssay (NCATS)
Records with an inconclusive call do not appear. Calls of active or inactive are those of the source. Calls come from the whole dose curve; as a rule, active = well fitted curve in the direction sought with a large enough effect; inconclusive = small, poorly fitted or top-dose-only effect, or another doubt; inactive = no such curve, though single readings can be large; an effect the other way counts as inactive or inconclusive.

What was measured:
[1] = qHTS of pediatric cancer cell lines to identify multiple opportunities for drug repurposing: Primary screen for TC32 cells (AID 1347089); note: nearly all actives have a fitted effect of over 60% in size; note: potency is the fitted concentration of half-maximal effect
Summary of the method: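 qHTS, TC32, 48 h drug treatment, CellTiter-Glo luminescence as a proxy for metabolically active cells; primary top concentration 46 µM (MIPE 11-pt, NPC 8-pt); confirmatory 11-pt.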

[2] = qHTS of pediatric cancer cell lines to identify multiple opportunities for drug repurposing: Primary screen for SJ-GBM2 cells (AID 1347091); note: potency is the fitted concentration of half-maximal effect
Summary of the method: (§1)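 Cell viability, CellTiter-Glo luminescence; 500-1,000 cells/well, 8- or 11-point titration, 48 h compound exposure at 37 degrees C, 5% CO2. Controls: DMSO neutral, bortezomib 2.3 µM final as positive.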

[3] = qHTS of pediatric cancer cell lines to identify multiple opportunities for drug repurposing: Primary screen for A673 cells (AID 1347092); note: nearly all actives have a fitted effect of over 45% in size; note: potency is the fitted concentration of half-maximal effect
Summary of the method: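 Luminescence from CellTiter-Glo, taken after 15 min at room temperature, served as the proxy for metabolically active cells following 48 h treatment. Both potency and efficacy were taken from curves fitted to the titration data.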

[4] = qHTS of pediatric cancer cell lines to identify multiple opportunities for drug repurposing: Primary screen for BT-37 cells (AID 1347094); note: potency is the fitted concentration of half-maximal effect
Summary of the method: (§2)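 Luminescence from CellTiter-Glo served as readout of metabolically active cells after 48 h compound exposure. Titrations: MIPE 11-point, from 0.78 nM; NPC 8-point, from 0.59 nM (final). Concentration-response curves came straight from the primary screen.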

[5] = qHTS of pediatric cancer cell lines to identify multiple opportunities for drug repurposing: Primary screen for NB1643 cells (AID 1347099); note: nearly all actives have a fitted effect of over 50% in size; note: potency is the fitted concentration of half-maximal effect
Summary of the method: as §2

[6] = qHTS of pediatric cancer cell lines to identify multiple opportunities for drug repurposing: Primary screen for LAN-5 cells (AID 1347100); note: potency is the fitted concentration of half-maximal effect
Summary of the method: (§3)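 Cells (500-1,000/well) rested 5 h, then received compounds for 48 h; metabolically active cells were measured by CellTiter-Glo luminescence. Final concentrations spanned up to 46 µM (MIPE, 11-point) or 0.59 nM-46 µM (NPC, 8-point) in primary screens, 11-point in follow-ups.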

[7] = qHTS of pediatric cancer cell lines to identify multiple opportunities for drug repurposing: Primary screen for Rh18 cells (AID 1347102); note: nearly all actives have a fitted effect of over 65% in size; note: potency is the fitted concentration of half-maximal effect
Summary of the method: as §3

[8] = qHTS of pediatric cancer cell lines to identify multiple opportunities for drug repurposing: Primary screen for OHS-50 cells (AID 1347103); note: nearly all actives have a fitted effect of over 40% in size; note: potency is the fitted concentration of half-maximal effect
Summary of the method: as §3

[9] = qHTS of pediatric cancer cell lines to identify multiple opportunities for drug repurposing: Primary screen for RD cells (AID 1347104); note: nearly all actives have a fitted effect of over 55% in size; note: potency is the fitted concentration of half-maximal effect
Summary of the method: as §2

[10] = qHTS of pediatric cancer cell lines to identify multiple opportunities for drug repurposing: Primary screen for MG 63 (6-TG R) cells (AID 1347105); note: nearly all actives have a fitted effect of over 50% in size; note: potency is the fitted concentration of half-maximal effect
Summary of the method: as §2

[11] = qHTS of pediatric cancer cell lines to identify multiple opportunities for drug repurposing: Primary screen for control Hh wild type fibroblast cells (AID 1347106); note: nearly all actives have a fitted effect of over 55% in size; note: potency is the fitted concentration of half-maximal effect
Summary of the method: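 Viability after 48 h compound treatment at 37C, 500-1,000 cells/well, read as ATP luminescence with CellTiter-Glo. Primary screens used 11-point (MIPE, 0.78 nM-46 µM) or 8-point (NPC, 0.59 nM-46 µM) final concentrations; follow-up screens used 11-point dilutions.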

[12] = qHTS of pediatric cancer cell lines to identify multiple opportunities for drug repurposing: Primary screen for U-2 OS cells (AID 1347096); note: nearly all actives have a fitted effect of over 50% in size
Summary of the method: as §3

[13] = qHTS of pediatric cancer cell lines to identify multiple opportunities for drug repurposing: Primary screen for NB-EBc1 cells (AID 1347095); note: potency is the fitted concentration of half-maximal effect
Summary of the method: as §2

[14] = qHTS of pediatric cancer cell lines to identify multiple opportunities for drug repurposing: Primary screen for Saos-2 cells (AID 1347097); note: nearly all actives have a fitted effect of over 40% in size; note: potency is the fitted concentration of half-maximal effect
Summary of the method: as §2

[15] = qHTS of pediatric cancer cell lines to identify multiple opportunities for drug repurposing: Primary screen for DAOY cells (AID 1347090); note: nearly all actives have a fitted effect of over 55% in size; note: potency is the fitted concentration of half-maximal effect
Summary of the method: as §1

[16] = qHTS of pediatric cancer cell lines to identify multiple opportunities for drug repurposing: Primary screen for SK-N-MC cells (AID 1347093); note: potency is the fitted concentration of half-maximal effect
Summary of the method: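 Metabolically active cells were quantified by ATP-dependent luminescence (CellTiter-Glo, 15 min at room temperature) following 48 h treatment. Cells had been plated at 500-1,000 per well and settled for 5 h beforehand.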

[17] = qHTS of pediatric cancer cell lines to identify multiple opportunities for drug repurposing: Primary screen for BT-12 cells (AID 1347101); note: nearly all actives have a fitted effect of over 25% in size; note: potency is the fitted concentration of half-maximal effect
Summary of the method: as §3

[18] = qHTS of pediatric cancer cell lines to identify multiple opportunities for drug repurposing: Primary screen for SK-N-SH cells (AID 1347098); note: nearly all actives have a fitted effect of over 65% in size; note: potency is the fitted concentration of half-maximal effect
Summary of the method: as §3

Measured: Potency

CCOC(=O)[C@H](CCc1ccccc1)N[C@@H](C)C(=O)N1Cc2ccccc2C[C@H]1C(=O)O
not listed: [12] | [13] | [14] | [15] | [16] | [17] | [18]
inactive: all other assays above

Oc1c(I)cc(I)c2cccnc12
inactive: [12] | [5] | [7] | [11]
active: [2] 13.3 µM

CC(C)(C)CC(C)(C)c1ccc(O)c(Cc2ccc(Cl)cc2Cl)c1
active: [2] 21.1 µM | [13] 13.3 µM | [14] 16.8 µM | [6] 21.1 µM | [8] 24.6 µM | [10] 26.6 µM
inactive: [1] | [11]

CN1CCCC(CC2c3ccccc3Sc3ccccc32)C1 (stereo unspecified)
active: [16] 23.7 µM | [6] 23.7 µM | [17] 19.5 µM | [8] 24.6 µM
inactive: [15] | [13] | [12] | [5] | [11]

CCN(CC)CCOc1ccc(C(O)(Cc2ccc(Cl)cc2)c2ccc(C)cc2)cc1 (stereo unspecified)
active: [16] 21.1 µM | [14] 16.8 µM | [6] 21.1 µM | [17] 11 µM | [7] 23.7 µM | [8] 15.5 µM | [9] 21.1 µM
inactive: [11]

CC1=C(C(=O)OC(C)C)C(c2cccc([N+](=O)[O-])c2)C(C(=O)OC2CN(C(c3ccccc3)c3ccccc3)C2)=C(N)N1 (stereo unspecified)
active: [3] 13.3 µM | [16] 6.68 µM | [14] 21.1 µM | [9] 23.7 µM
inactive: [11]

COc1ccc(/C=C/C(=O)c2ccc(OC)cc2OC)cc1
active: [14] 10.6 µM | [18] 19.4 µM | [6] 21.1 µM
inactive: [1] | [12] | [10] | [11]

CCCCCCCCCCCCCCCC[N+](C)(C)CC
active: [15] 13.3 µM | [2] 18.8 µM | [3] 1.06 µM | [16] 2.66 µM | [4] 13.8 µM | [14] 13.3 µM | [18] 12.2 µM | [17] 2.76 µM | [7] 0.473 µM | [8] 0.692 µM | [9] 13.3 µM | [10] 26.6 µM

CC(C)(C)CC(C)(C)c1ccc(OCCOCC[N+](C)(C)Cc2ccccc2)cc1
active: [2] 21.1 µM | [3] 10.6 µM | [16] 5.96 µM | [4] 13.8 µM | [14] 13.3 µM | [6] 21.1 µM | [17] 8.71 µM | [7] 10.6 µM | [8] 6.17 µM | [9] 26.6 µM | [10] 26.6 µM

CCCSS/C(CCO)=C(\C)N(C=O)Cc1cnc(C)nc1N
active: [16] 15 µM | [13] 16.8 µM | [8] 21.9 µM
inactive: [4] | [12] | [17] | [7] | [11]

CCCCCCCCCCOCC(O)CN (stereo unspecified)
active: [3] 21.1 µM | [7] 23.7 µM | [8] 30.9 µM
inactive: [15] | [5]

NC(=O)C(=O)N/N=C/c1ccc([N+](=O)[O-])o1
inactive: [1] | [2] | [11]
active: [5] 21.1 µM | [6] 29.9 µM

O=c1c(-c2ccccc2)c1-c1ccccc1
active: [15] 21.1 µM | [3] 8.41 µM | [16] 6.68 µM | [14] 11.9 µM | [5] 8.41 µM | [6] 18.8 µM | [17] 5.5 µM | [8] 13.8 µM | [9] 18.8 µM

COc1ccc(CN2CCN(C(c3ccc(F)cc3)c3ccc(F)cc3)CC2)c(OC)c1OC
inactive: [15] | [5] | [10] | [11]
active: [18] 21.7 µM | [8] 13.8 µM

O=C(OCC(O)CO)c1ccccc1Nc1ccnc2cc(Cl)ccc12 (stereo unspecified)
active: [14] 23.7 µM
not listed: [3] | [4] | [8] | [15] | [16]
inactive: all other assays above

CN(C(=O)CN(CCO)CC(=O)N(C)C(C)(C)Cc1ccccc1)C(C)(C)Cc1ccccc1
inactive: [15] | [12] | [9] | [10] | [11]
active: [8] 17.4 µM

CCOc1ccc(Cc2nccc3cc(OCC)c(OCC)cc23)cc1OCC
inactive: [2] | [10] | [11]
active: [15] 21.1 µM | [8] 7.77 µM

COc1ccc(CCN2CCC(Nc3nc4ccccc4n3Cc3ccc(F)cc3)CC2)cc1
active: [4] 30.9 µM | [18] 6.12 µM | [6] 23.7 µM | [8] 30.9 µM | [9] 26.6 µM | [10] 16.8 µM

Oc1ccc(Cl)cc1Sc1cc(Cl)ccc1O
inactive: [11]
active: [15] 21.1 µM | [2] 13.3 µM | [4] 21.9 µM | [13] 15 µM | [14] 15 µM | [5] 18.8 µM | [6] 18.8 µM | [17] 19.5 µM | [9] 23.7 µM

CN(C)/N=N/c1nc[nH]c1C(N)=O
active: [16] 2.66 µM | [8] 1.74 µM
not listed: [1] | [4] | [5] | [12] | [15]
inactive: all other assays above

Oc1ccc(Cl)c2cccnc12
active: [18] 8.64 µM | [6] 21.1 µM | [17] 5.5 µM | [11] 16.8 µM
inactive: [2] | [12] | [10]

C#C[C@]1(O)CC[C@H]2[C@@H]3CCc4cc(OC5CCCC5)ccc4[C@H]3CC[C@@]21C
inactive: [1] | [13] | [11]
active: [18] 17.2 µM | [8] 19.5 µM

c1ccc(-c2ccc(C(c3ccccc3)n3ccnc3)cc2)cc1 (stereo unspecified)
inactive: [1] | [2] | [14] | [7] | [10] | [11]

O=c1[nH]c(=O)n([C@H]2C[C@H](O)[C@@H](CO)O2)cc1C(F)(F)F
inactive: [2] | [14] | [18] | [5] | [7] | [9] | [10] | [11]
active: [1] 1.05 µM | [4] 0.55 µM | [6] 1.33 µM
